The list is not random: actives were taken first. Their share in the collection is about 4.4%.
NFkB transloc inh: blocks IL-1B driven NFkB nuclear translocation in HUVEC cells; HUVEC IL-1B NFkB p65 nuclear translocation imaging; inhibition, % at 2 µM; 0.43% of 94,000 active;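 active = inhibition above about 30% together with a positive call from visual inspection of the well image, limit read from the data; inconclusive = inhibition above a set limit but visual check negative; inactive = inhibition not above a set limit, visual check negative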;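 note: nuclear over cytoplasmic p65 intensity ratio measured by imaging; 0% = IL-1B stimulated DMSO wells and 100% = unstimulated DMSO wells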
NFkB transloc pot: enhances IL-1B driven NFkB nuclear translocation | HUVEC IL-1B NFkB p65 nuclear translocation imaging | activation, % at 2 µM | 0.3% of 94,000 active | AID 819;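 active = activation above 40%, about the mean plus 3 SD, also judged a hit on visual image review; inconclusive = activation above 40% but not a hit on visual review; inactive = activation not above 40% and no visual hit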;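 note: percent activation is computed from the nuclear over cytoplasmic p65 intensity ratio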
IL1B cytotox: toxic to HUVEC cells under IL-1B stimulation; HUVEC cell count loss, Hoechst imaging, IL-1B stimulated; cell count reduction, % at 2 µM; 0.41% of 94,000 active; AID 845;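 active = cell count reduction more than 3 SD above the screen-wide mean, cut at about 70% in these data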;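 note: normalized per plate to untreated control cells as the no-loss baseline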
Cav3 T inh: blocks human Cav3.2 T-type calcium channel; Cav3.2-expressing cells, Fluo-4 calcium fluorescence FDSS; hits give low values; B-score at 10 µM; 4% of 100,000 active; O95180;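 active = single-dose well whose peak fluorescence ratio is a statistical outlier from its plate by either plate-standardised score or position-corrected B-score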
Target sequence (O95180 whole entry, looked up): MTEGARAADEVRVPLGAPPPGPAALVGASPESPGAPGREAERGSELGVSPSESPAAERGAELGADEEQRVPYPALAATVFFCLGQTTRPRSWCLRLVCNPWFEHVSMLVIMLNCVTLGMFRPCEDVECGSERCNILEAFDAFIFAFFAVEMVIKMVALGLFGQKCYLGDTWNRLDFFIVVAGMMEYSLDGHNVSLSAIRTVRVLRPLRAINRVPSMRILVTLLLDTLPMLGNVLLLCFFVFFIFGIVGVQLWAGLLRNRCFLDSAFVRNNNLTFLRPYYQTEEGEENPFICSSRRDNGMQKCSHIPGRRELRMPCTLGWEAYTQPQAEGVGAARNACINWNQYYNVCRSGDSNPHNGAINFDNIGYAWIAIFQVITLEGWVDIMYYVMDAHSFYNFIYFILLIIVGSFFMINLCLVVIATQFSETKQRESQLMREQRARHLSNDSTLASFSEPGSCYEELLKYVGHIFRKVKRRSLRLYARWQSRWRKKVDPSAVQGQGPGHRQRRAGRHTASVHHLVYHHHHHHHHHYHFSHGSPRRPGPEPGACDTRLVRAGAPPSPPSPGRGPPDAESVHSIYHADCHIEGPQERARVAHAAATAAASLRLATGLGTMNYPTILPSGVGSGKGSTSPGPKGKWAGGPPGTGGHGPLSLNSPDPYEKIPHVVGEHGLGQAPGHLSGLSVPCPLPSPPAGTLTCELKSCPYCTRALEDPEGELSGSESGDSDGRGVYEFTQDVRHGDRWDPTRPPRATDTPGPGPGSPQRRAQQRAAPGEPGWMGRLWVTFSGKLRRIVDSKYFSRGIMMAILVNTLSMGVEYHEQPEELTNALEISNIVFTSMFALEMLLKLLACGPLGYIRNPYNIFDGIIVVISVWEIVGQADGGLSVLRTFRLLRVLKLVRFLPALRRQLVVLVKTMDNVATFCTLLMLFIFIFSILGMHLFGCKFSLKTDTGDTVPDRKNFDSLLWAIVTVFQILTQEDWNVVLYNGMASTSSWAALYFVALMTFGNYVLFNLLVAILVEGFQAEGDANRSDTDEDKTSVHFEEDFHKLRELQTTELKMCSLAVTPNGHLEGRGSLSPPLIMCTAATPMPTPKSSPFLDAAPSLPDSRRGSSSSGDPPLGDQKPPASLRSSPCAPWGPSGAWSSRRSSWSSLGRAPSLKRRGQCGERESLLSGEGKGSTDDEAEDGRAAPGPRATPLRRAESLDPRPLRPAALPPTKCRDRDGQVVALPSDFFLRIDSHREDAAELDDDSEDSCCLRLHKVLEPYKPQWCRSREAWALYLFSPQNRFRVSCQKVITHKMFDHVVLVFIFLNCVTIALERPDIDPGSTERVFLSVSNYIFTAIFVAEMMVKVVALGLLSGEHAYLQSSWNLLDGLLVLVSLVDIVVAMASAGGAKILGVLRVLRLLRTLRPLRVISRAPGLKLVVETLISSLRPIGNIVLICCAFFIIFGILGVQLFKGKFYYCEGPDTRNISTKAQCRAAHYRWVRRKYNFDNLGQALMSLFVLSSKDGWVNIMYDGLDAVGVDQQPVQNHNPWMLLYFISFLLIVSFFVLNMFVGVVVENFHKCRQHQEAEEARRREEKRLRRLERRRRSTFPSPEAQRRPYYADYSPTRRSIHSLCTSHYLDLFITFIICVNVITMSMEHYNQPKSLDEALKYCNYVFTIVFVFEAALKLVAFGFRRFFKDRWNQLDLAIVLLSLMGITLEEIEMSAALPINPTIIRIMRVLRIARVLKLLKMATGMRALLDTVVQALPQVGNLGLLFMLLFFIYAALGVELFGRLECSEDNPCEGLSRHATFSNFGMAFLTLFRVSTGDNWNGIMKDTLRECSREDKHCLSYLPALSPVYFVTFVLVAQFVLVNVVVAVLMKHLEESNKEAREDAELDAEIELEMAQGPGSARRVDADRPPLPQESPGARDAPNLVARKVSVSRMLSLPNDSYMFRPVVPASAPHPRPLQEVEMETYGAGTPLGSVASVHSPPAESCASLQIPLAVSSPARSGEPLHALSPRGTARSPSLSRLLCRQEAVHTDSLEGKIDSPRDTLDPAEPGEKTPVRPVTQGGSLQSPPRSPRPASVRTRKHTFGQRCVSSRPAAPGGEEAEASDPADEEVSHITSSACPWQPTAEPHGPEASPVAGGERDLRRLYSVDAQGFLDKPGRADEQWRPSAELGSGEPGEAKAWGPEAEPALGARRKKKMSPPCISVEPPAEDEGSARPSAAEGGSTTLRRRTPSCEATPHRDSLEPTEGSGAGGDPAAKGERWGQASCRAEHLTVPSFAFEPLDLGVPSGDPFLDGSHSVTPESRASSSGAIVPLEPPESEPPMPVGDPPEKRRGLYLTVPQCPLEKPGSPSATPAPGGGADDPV
* hit, by the source's call; ? = inconclusive; . = not tested or not shown.

SMILES	NFkB transloc inh	NFkB transloc pot	IL1B cytotox	Cav3 T inh
O=C(N/N=C/c1ccccc1Br)c1ccc(CSc2cccc3cccnc23)cc1	3	-3	11	-5.2*
C=CCNc1nnc(SC2CC(=O)N(c3ccc(OCCC)cc3)C2=O)s1 (stereo not drawn)	-5	5	-3	3.3*
Cc1ccc(-c2c(C#N)c(N)nc3c2CCCC3)s1	-12	12	-16	1.3
COc1ccc(S(=O)(=O)N2CCC(C(=O)N3CCc4ccccc4C3)CC2)cc1C	20	-20	22	-5*
O=C(CN(Cc1ccc2c(c1)OCO2)C(=O)c1cnsn1)NC1CCCC1	-4	4	-24	.
c1ccc(OCCSc2nc3ccccc3o2)cc1	.	.	.	0.037
Cc1cccc(-n2cnc(C(=O)N/N=C/c3ccccc3)c2)n1	-5	5	3	1.2
COC(=O)CCn1nnc(-c2ccc(C(C)C)cc2)n1	5	-5	-31	-5.4*
CNS(=O)(=O)c1cccc(C(=O)OCc2cc(Cl)cc3c2OCOC3)c1	10	-10	3	-4.2*
O=C(COc1ccccc1)Nc1ccccc1N1CCN(c2ccc(F)cc2)CC1	-4	4	27	.
CCOC(=O)N/N=C/c1ccc(C)o1	33*	-33	-12	0.6
Cn1c(C(=O)N2CCCC2)cc2c(=O)n(C)c3ccccc3c21	-2	3	-4	0.58
CCc1ccc(C(=O)c2cncc(Br)c2)cc1	-10	9	-112	-0.36
CCO[C@H]1OC(C(=O)Nc2ccccc2)=C[C@@H](c2ccc(C(F)(F)F)cc2)[C@@H]1CCCO	.	.	.	-2.1
O=S(=O)(N/N=C1\CC(c2ccccc2)Oc2ccccc21)c1ccccc1 (stereo not drawn)	-4	4	-14	-7.7*
Cc1cc(N2CCCCC2)n2nc(C)c(-c3ccccc3)c2n1	-1	1	-42	0.2
O=C(CCN1C(=O)c2ccccc2C1=O)N1CCN(Cc2ccc(Cl)cc2Cl)CC1	.	.	.	-6*
Cc1cccc(N2CCN(C(=O)CCCSc3nc4ccccc4[nH]3)CC2)c1C	6	-6	-19	-5.5*
O=C(NCc1ccccc1)N1CCN(c2ccc(Cl)c(Cl)c2)CC1	-1	1	-17	-5.2*
CC(C)NC(=O)CSc1nnc(-c2ccncc2)n1-c1ccccc1	16	-16	-15	0.033
COc1ccc(NS(=O)(=O)Cc2ccccc2Cl)cn1	7	-7	-8	-0.71
CN(c1ccc(C(=O)NCCSC(C)(C)C)cc1)S(C)(=O)=O	5	-5	87*	1.1
COc1ccccc1/C=C1\S/C(=N/NC(=O)c2cccc(Br)c2)NC1=O	3	-3	-2	-4.2*
CCCOC(=O)c1ccc(NS(=O)(=O)c2cccs2)cc1	1	-1	-4	-5*
COC(=O)Cn1cnc2c1c(=O)n(C)c(=O)n2C	-3	3	-8	1.1
SMILES	NFkB transloc inh	NFkB transloc pot	IL1B cytotox	Cav3 T inh
Cc1cc(C)n(-c2nc3ccccc3nc2Nc2ccc3[nH]c(=O)[nH]c3c2)n1	-7	7	-100	0.4
COC(=O)c1cc(CSc2nnc(NC3CCCCC3)s2)oc1C	-5	5	-7	-2.6
CCCCCCN1C=CC(=C/C=C(\C#N)C(=O)OCC)C=C1	8	-8	-4	-3.3*
CCC(=O)c1cc(F)c(N2CCN(S(=O)(=O)c3ccc(C)cc3)CC2)cc1C	-20	20	4	-0.62
COc1ccc2c(c1)CCc1c(C(=O)Nc3cc(C)n(Cc4ccc(Cl)cc4)n3)noc1-2	.	.	.	0.58
c1cnc2ccc(C(c3nnnn3C3CCCC3)N3CCN(c4nc5ccccc5s4)CC3)cc2c1 (stereo not drawn)	-12	12	-63	-3.9*
COc1ccccc1CNC(=O)C1CCN(S(=O)(=O)c2c(C)noc2C)CC1	15	-15	-4	2.1
CC(C)(C)c1ccc(C(=O)N2CCC(C(=O)NCc3ccncc3)CC2)cc1	100*	-100	94*	1
CC(=O)C(N=Nc1ccccc1)(Sc1nnc(-c2ccccc2)n1-c1ccccc1)C(=O)Nc1ccccc1 (stereo not drawn)	0	0	38	-6.7*
CCc1nnc(NC(=O)C2COc3ccccc3O2)s1 (stereo not drawn)	18	-18	13	-0.042
Cc1onc(-c2c(Cl)cccc2Cl)c1C(=O)N/N=C(\N)COc1ccc(Cl)cc1	-2	2	6	-5*
Cc1cc(C(=O)Nc2sc3c(c2C#N)CCC(C)C3)no1 (stereo not drawn)	-8	8	3	-0.58
Cc1ccc(NC(=S)NC(NC(=O)c2ccccc2C)C(Cl)(Cl)Cl)c(C)c1 (stereo not drawn)	2	-2	37	-7.1*
O=C(CCCn1c(=S)[nH]c2cc3c(cc2c1=O)OCO3)N1CCN(c2ccc(Cl)cc2)CC1	-4	4	14	-7.7*
CC(C)C[C@H]1C(=O)N2CCC[C@H]2[C@]2(O)O[C@](NC(=O)C3C=C4c5cccc6[nH]c(Br)c(c56)C[C@H]4N(C)C3)(C(C)C)C(=O)N12 (stereo partly drawn)	.	.	.	-5.6*
COc1ccc(N2CCN(C(=O)CN(Cc3ccc(Cl)cc3)S(C)(=O)=O)CC2)cc1	2	-2	29	-4.6*
O=C(NC(=S)NCc1ccccc1)c1ccccc1F	-8	8	-15	-0.69
CC(=O)N1CCCc2ccccc21	-32	32	-88	0.78
CCOC(=O)Cc1csc(SCC(=O)Nc2cccc(C#N)c2)n1	-6	6	-20	0.025
CN=c1scc(C)n1/N=C/c1ccc2c(c1)OCO2	3	-3	6	-4*
COc1ccc(-c2nnc(SCC(=O)c3cc(C)n(Cc4cccs4)c3C)o2)cc1	-4	4	3	-0.21
O=C(Nc1nnc(-c2cccs2)o1)c1cccc(Oc2ccccc2)c1	3	-3	-3	-8.3*
O=C(Nc1ccccc1)Nc1ccc(C(=O)N2CCOCC2)cc1	-7	7	4	0.65
CC(C)(C)c1ccc(C(=O)NNC(=O)Cc2cccc3ccccc23)cc1	-3	3	9	-4.2*
O=C(Nc1cccc(F)c1)C1CC(=O)N(c2ccc(Br)cc2)C1 (stereo not drawn)	-11	11	-28	-5.4*
SMILES	NFkB transloc inh	NFkB transloc pot	IL1B cytotox	Cav3 T inh
Cc1ccc2cc(CN(Cc3ccco3)C(=O)C3CCCCC3)c(=O)[nH]c2c1C	0	0	-17	-1.5
CCC(NC(=O)Nc1nnc(C(F)(F)F)s1)(C(F)(F)F)C(F)(F)F	-29	29	-15	-7.8*
CCn1c(C(=O)N2CCC(C(=O)NCc3ccc4c(c3)OCO4)CC2)cc2sccc21	.	.	.	-5.9*
COc1ccc(OC)c(C2C(C(=O)Nc3cccnc3)=C(C)NC3=C2C(=O)CCC3)c1 (stereo not drawn)	-42	42*	-21	0.038
CCN(CCNC(=O)C1CCN(Cc2nc(-c3ccc(Cl)cc3)oc2C)CC1)c1ccccc1	-16	16	4	-8.4*
Cc1cc(NC(=O)Cn2c(=O)n(Cc3ccccc3)c(=O)c3ccccc32)no1	4	-4	-30	.
O=C(Nc1ccccc1)N1CCOCC1	13	-13	-15	-0.58
O=C(CSc1n[nH]c(=O)n1C1CC1)Nc1cc(Cl)ccc1Oc1ccccc1	-10	10	-7	-6*
